From PubChem
Six1-Eya2 blk: blocks human Six1 binding to Eya2; AlphaScreen GST-Six1/His-Eya2 binding, biochemical; hits give low values; activity change, % (concentration not given with the values); Q15475+O00167; hit rate 0.56% among 360,000; AID 651725; in the data active = activity change below about -65%; inconclusive = mostly about -30% to -63%; note: % is set by controls: 0 for no effect and ±100 for the full control effect
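Homogeneous AlphaScreen proximity assay pairing GST-Six1 with His-tagged Eya2 (added as 5X mix: 250 nM and 500 nM) in 50 mM Tris pH 8.0, 300 mM NaCl, 1 mM TCEP. Glutathione donor and nickel acceptor beads; 1 h, 37 °C, dark.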
G9a inh: inhibitors of human histone lysine methyltransferase G9a | Q96KQ7 | G9a H3K9 monomethylation, AlphaScreen, 2 h | Potency, µM (top dose mostly 102 µM), for the others: top-dose activity, negative = inhibition, most hits filed as inhibitors | hit rate 8.8% among 350,000 | AID 504332; note: potency is the fitted concentration of half-maximal effect; % is set by controls: 0 for no effect and ±100 for the full control effect; nearly all actives have a fitted effect of over 75% in size
Target sequence (Q96KQ7 913-1193 limits assumed): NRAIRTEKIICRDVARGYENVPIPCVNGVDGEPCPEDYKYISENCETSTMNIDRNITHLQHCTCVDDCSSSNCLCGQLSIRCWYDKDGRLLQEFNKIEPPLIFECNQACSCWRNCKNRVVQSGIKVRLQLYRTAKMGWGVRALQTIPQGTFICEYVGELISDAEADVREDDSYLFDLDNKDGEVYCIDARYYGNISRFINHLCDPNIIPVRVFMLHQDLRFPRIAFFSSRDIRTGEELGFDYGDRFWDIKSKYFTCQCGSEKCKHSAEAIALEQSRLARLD
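AlphaScreen read-out: biotin-H3K9 peptide (500 nM) methylation by 20 nM enzyme with 20 uM SAM, 2 h at room temperature after 15 min compound preincubation; anti-monomethyl H3K9 antibody plus donor/acceptor beads, 10 min dark.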
JMJD2A Tudor inh: blocks the human JMJD2A Tudor domain | O75164 | Potency, µM (highest dose often 114 µM), for inactives: at the top dose activity change, negative = inhibition, hits mostly inhibitors | AlphaScreen JMJD2A-Tudor / H3K4me3 peptide binding | AID 504339 | hit rate 4.4% among 390,000; note: potency is the fitted concentration of half-maximal effect; % is set by controls: 0 for no effect and ±100 for the full control effect; nearly all actives have a fitted effect of over 50% in size
HP1b binding inh: blocks HP1-beta chromodomain binding to methylated histone tails; P83916; AlphaScreen HP1-beta / biotin-H3K9me3 peptide binding; Potency, µM (doses to about 114 µM), for inactives: at the highest dose activity change, negative = inhibition, hits mostly inhibitors; hit rate 0.56% among 390,000; AID 540317; note: potency is the fitted concentration of half-maximal effect; nearly all actives have a fitted effect of over 70% in size
Target sequence (P83916 whole entry, looked up): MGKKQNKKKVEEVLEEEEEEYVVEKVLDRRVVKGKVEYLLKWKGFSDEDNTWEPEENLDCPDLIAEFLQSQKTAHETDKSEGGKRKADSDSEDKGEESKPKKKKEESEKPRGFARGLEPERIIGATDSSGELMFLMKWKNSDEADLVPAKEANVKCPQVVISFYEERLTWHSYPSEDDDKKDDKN
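AlphaScreen: HP1-beta (50 nM) preformed 30 min with biotin-H3(1-18)K9me3 peptide (50 nM) in PBS pH 7.4, 0.01% Tween-20. Compound added for 30 min at RT, then streptavidin donor/nickel chelate acceptor beads (10 ug/mL) for 30 min.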
BAZ2B block: blocks human BAZ2B | Q9UIF8 | AlphaScreen BAZ2B-H3K14Ac peptide displacement | Potency, µM (series often up to 114 µM), without a hit: top-dose activity change, negative = inhibition, actives largely listed as inhibitors | hit rate 4.4% among 360,000; note: potency is the fitted concentration of half-maximal effect; % is set by controls: 0 for no effect and ±100 for the full control effect; nearly all actives have a fitted effect of over 60% in size
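Protein-peptide AlphaScreen: BAZ2B 50 nM, b-H3K14Ac 50 nM, 1x PBS pH 7.4 + 0.01% Tween-20. Preincubation 30 min RT; cpd 30 min RT (top 110 uM); beads 20 min RT, light-protected.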
CtBP-E1A inh: inhibitors of CtBP/E1A interaction; AlphaScreen GST-E1A/His-CtBP binding, 1536-well; hits give low values; activity change, % (concentration not given with the values); hit rate 0.49% among 340,000; in the data active = activity change below about -65%; inconclusive = mostly about -30% to -63%; note: % is set by controls: 0 for no effect and ±100 for the full control effect
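Protein mix (5X: 125 nM each GST-E1A, His-CtBP) was incubated with pinned compound 2 h at 37 deg C in dark, in 50 mM Tris pH 8.0 buffer with 300 mM NaCl. Glutathione donor and nickel acceptor beads followed; AlphaScreen signal read after 1 h.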
Active calls of the source: *; u = inconclusive; x = no result given; [ ] = another dose, or the depositor's remark. In the library only some 10% were active in any assay of this set; here they are far more common. Unless noted, calls come from the whole dose curve; as a rule, active = well fitted inhibition curve with a large enough effect; inconclusive = small, poorly fitted or top-dose-only effect; inactive = no such curve, though single readings can be large or run the other way.

SMILES	Six1-Eya2 blk	G9a inh	JMJD2A Tudor inh	HP1b binding inh	BAZ2B block	CtBP-E1A inh
CN(Cc1ccco1)c1ncncc1-c1cccc(C#N)c1	x	3%[0.501 µM]	x	x	x	x
Cc1cc2ccccc2nc1SCC(=O)NC1CCCC1	11	2%	14µM*	-1%	4%	2
COc1ccccc1Nc1nc(-c2sc(NC(=O)c3ccco3)nc2C)cs1	-17	u	-25%	-8%	-33%	-11
Cc1c(NC(=O)c2cc3ccccc3oc2=O)c(=O)n(-c2ccccc2)n1C	3	25µM*	-4%	9%	-1%	-3
CCOc1ccc(CCNC(=O)Cn2cccc2C(=O)c2ccccc2C)cc1OCC	-13	7%[59 µM]	-30%	14%	u	-4
CCCCn1c(-c2ccccc2)nnc1-c1ccccc1	2	-33%[12.7 µM]	-1%	28%	2%	5
O=C(CSc1ncnc2sccc12)Nc1ccc(S(=O)(=O)N2CCOCC2)cc1	-10	45µM*	-3%	15%	9%	-22
Nc1nonc1-c1nc2ccccc2n1CC(=O)N/N=C/c1ccc(-c2ccccc2C(=O)O)o1	u	45µM*	-8%[11.4 µM]	8%	50µM*	x
CCOC(=O)Cc1csc(SCn2nnc3ccccc3c2=O)n1	-1	45µM*	1%	53%	29%	-4
Cc1cccc(/C=N/n2c(-c3cc(-c4ccccc4)n[nH]3)n[nH]c2=S)c1	-18	1.6µM*	79µM*	u	-39%	-8
Cc1cc(N/N=C/c2ccccc2O)c2ccccc2n1	u	x	u	-5%	u	u
Cc1ccc(/C=C/c2onc(C)c2S(=O)(=O)N2CCC(C(=O)NCc3ccc(Cl)cc3)CC2)cc1	x	12%[59 µM]	-2%	24%[57 µM]	2%	x
CCc1nnc(NC(=O)CSCc2cc(=O)c3ccc(C)cc3[nH]2)s1	x	5%[59 µM]	-22%	17%[57 µM]	1%	x
CN(Cc1ccccc1)C1=CC(=[N+]2CCCCC2)CC(C)(C)C1	6	32µM*	-11%	17%	u	-10
COc1ccc(NC(=O)Nc2c(SC)nsc2SC)cc1	1	40µM*	5%[11.4 µM]	19%	-2%	x
CCC(C)NC(=O)NC(=O)CSc1nnc(-c2ccccc2F)n1C1CC1 (centres undefined)	-4	35µM*	-3%	44%	3%	7
CSC1=NCCN1C(=O)c1c(F)cccc1Cl	8	50µM*	-4%	51%	-1%	4
CCOc1ccc(Nc2cc(C)nc3c(C)cccc23)cc1	7	-11%	-9%	24%	-16%	-23
COc1ccc(N2CCN(C(=O)CCc3c(C)nc4cc(-c5ccc(OC)cc5OC)nn4c3C)CC2)cc1	x	u	-15%	4%	18µM*	x
Cn1c(=O)c2c(nc(CN3CCN(Cc4ccccc4)CC3)n2Cc2ccc(Cl)cc2)n(C)c1=O	1	45µM*	u	12%	-26%	-24
Cc1ccccc1-n1c(=O)c2ccccc2n2c(=O)[nH]nc12	3	12%[59 µM]	4%[57.1 µM]	39%	-3%	-1
CON1C(=O)C(=O)N(OC)C(C)(C)C1(C)C	-7	-13%[59 µM]	-9%	45%	-1%	7
Cc1onc(-c2ccccc2Cl)c1C(=O)NCCn1c(C)cc2ccccc21	-23	50µM*	-24%	16%	-9%	-12
Clc1ccc(C2=NNC(=NCc3ccc4c(c3)OCO4)SC2)cc1	u	28µM*	u	-37%	-35%	u
CCOC(=O)c1c(NC(=O)CSc2nc3ccc(C)cc3[nH]2)sc2c1CC(C)(C)NC2(C)C	-4	45µM*	u	-14%	-39%	-7
